Calls of active or inactive are those of the source.
What was measured:
[1] = compound effects on lung adenocarcinoma cell viability – A549, calcein-AM fluorescence, 48 h, basal, profiling panel (AID 1162); settings: higher = more signal
[2] = compound effects on differentiated 3T3-L1 adipocyte viability – cell-based, 3T3-L1 adipocytes, calcein-AM fluorescence, 48 h, basal, profiling panel (AID 1163); settings: 3T3-L1 adipocytes viability, higher = more signal
[3] = compound effects on hepatocellular carcinoma cell viability – HepG2, calcein-AM fluorescence, 48 h, basal, profiling panel (AID 1164); settings: higher = more signal
[4] = compound effects on multiple myeloma cell viability – MM1S, calcein-AM fluorescence, 48 h, basal, profiling panel (AID 1165); settings: higher = more signal;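 also: viability of MM1S multiple myeloma cells under basal unstimulated conditions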
[5] = calcein-AM signal in unstimulated myeloma cells – cell-based, calcein-AM fluorescence, 48 h, PK04 Diversity Set, profiling panel (AID 1166); settings: RPMI8226 myeloma viability, higher = more signal;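 also: cells grown under basal conditions without added stimulus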
[6] = JC-1 mitochondrial signal, unstimulated HepG2 cells – cell-based, JC-1 fluorescence, 24 h, 100 nL compound, profiling panel (AID 1167); settings: HepG2 mitochondrial potential, higher = more signal
[7] = JC-1 mitochondrial signal, unstimulated adipocytes – cell-based, JC-1 fluorescence, 3T3-L1 adipocytes, 24 h, 100 nL compound, profiling panel (AID 1168); settings: JC-1 mitochondrial fluorescence, higher = more signal, called active from +8 up or from −8 down
[8] = JC-1 mitochondrial signal, unstimulated myeloma cells – cell-based, JC-1 fluorescence, RPMI8226, 24 h, 100 nL compound, profiling panel (AID 1169); settings: JC-1 mitochondrial potential fluorescence, higher = more signal
[9] = JC-1 mitochondrial signal, unstimulated MM1S myeloma – cell-based, JC-1 fluorescence, 24 h, 100 nL compound, profiling panel (AID 1170); settings: MM1S mitochondrial potential, higher = more signal
[10] = resazurin metabolic signal in A549 cells – cell-based, resazurin fluorescence, 24 h, PK04 Diversity Set, profiling panel (AID 1171); settings: A549 viability, higher = more signal, called active from +8 up or from −8 down
Also: test concentration not given here.

Row | Structure (SMILES) | z-score [1] | z-score [2] | z-score [3] | z-score [4] | z-score [5] | z-score [6] | z-score [7] | z-score [8] | z-score [9] | z-score [10]
1 | CC(C)(C)OC(=O)CC[C@@]12N=C(c3ccc(OCCCO)cc3)O[C@@H]1c1ccccc1N(CCS(=O)(=O)c1ccccc1)C2=O | 2.14 | 0.828 | 0.116 | -1.6 | -0.72 | 0.741 | 3.28 (inactive) | -0.814 | -1.13 | -1.91 (inactive)
2 | C[C@@H]1ON(c2cccc(C(=O)OC(C)(C)C)c2)[C@H](c2ccc(Br)cc2)[C@H]1C(=O)N1C(=O)OC[C@H]1Cc1ccccc1 | 0.407 | -0.941 | -0.0479 | -0.357 | -0.205 | -0.344 | 0.375 (inactive) | 0.0362 | 1.88 | 0.319 (inactive)
3 | [N-]=[N+]=NCc1ccccc1[C@@H]1OC(c2ccc(OCCCO)cc2)=N[C@]1(Cc1ccccc1N=[N+]=[N-])C(=O)N1CCOCC1 | 0.328 | -0.259 | -0.761 | -1.48 | -2.62 | -0.516 | -1.06 (inactive) | -1.02 | -1.42 | -0.867 (inactive)
4 | CCOC(=O)[C@H]1C/C=C/C[C@H](C(=O)OCC)C(=O)O[C@H]2[C@@H](OC)O[C@H](CO)[C@@H](OC(=O)Nc3ccc(C#N)cc3)[C@@H]2OC1=O | -2.47 | 1.37 | -4.91 | -3.15 | -4.11 | -2.79 | 1.14 (inactive) | -0.975 | -2.11 | -4.98 (inactive)
5 | C=CCNC(=O)[C@@H]1[C@H]2C(=O)O[C@H](c3ccccc3)[C@H](c3ccccc3)N2[C@H](c2ccccc2OCCO)[C@@]12C(=O)N(C(=O)OCCOC)c1ccc(C#CCNC(N)=O)cc12 | 0.843 | 0.595 | 0.886 | 0.765 | 0.425 | 0.766 | 0.586 (inactive) | 0.159 | -0.341 | -0.768 (inactive)
6 | NCCCCCNC(=O)[C@@H]1C[C@@H]2C(=O)NCC(=O)N2[C@@H]1c1ccc(O)cc1 | 0.685 | -0.366 | 0.678 | 0.545 | 0.895 | 1.32 | 0.114 (inactive) | -0.0558 | -0.408 | 0.508 (inactive)
7 | COc1cc2c(cc1OC)CN(C(=O)[C@@H]1[C@H]3C(=O)O[C@H](c4ccccc4)[C@H](c4ccccc4)N3[C@H](c3ccc(O)cc3)[C@@]13C(=O)Nc1ccc(C#CC4(O)CCCCCC4)cc13)CC2 | 0.192 | 0.284 | 1.37 | 0.132 | -0.0905 | -0.769 | -0.771 (inactive) | -0.767 | -0.401 | 1.05 (inactive)
8 | C=C(CCCC)C(=O)CC[C@@H](OC(=O)c1cccnc1)c1ccc(CO)o1 | 0.274 | 0.149 | 0.909 | -0.238 | -0.156 | -1.35 | -0.123 (inactive) | 0.736 | -0.0347 | -0.192 (inactive)
9 | CCCCN1CC=CC23O[C@@H]4C=CCOC(=O)[C@@H]4[C@H]2C(=O)N(CCCCCO)[C@@H]3C1=O (stereo not given in full) | -0.503 | -0.122 | -0.781 | 0.276 | 0.778 | -0.235 | 0.17 (inactive) | -0.0189 | -0.0548 | -0.508 (inactive)
10 | CN(C)C(=O)[C@]1(Cc2ccccc2N=[N+]=[N-])N=C(c2ccc(OCCCO)cc2)O[C@@H]1c1ccccc1 | -0.54 | -0.958 | 0.351 | -1.02 | -2.57 | 0.397 | 0.6 (inactive) | -1.1 | -1.27 | -0.32 (inactive)
11 | CO[C@H]1O[C@H](CO)[C@@H](OC(=O)Nc2ccc(Br)cc2)[C@H](OC(=O)c2cc3ccccc3[nH]2)[C@H]1OC(=O)c1cc2ccccc2[nH]1 | -2.49 | 0.266 | -2.58 | -3.23 | -3.2 | -2.38 | 2.37 (inactive) | -0.589 | -0.634 | -5.8 (inactive)
12 | CN(C)C(=O)[C@]1(Cc2ccccc2CN=[N+]=[N-])N=C(c2ccc(OCCCO)cc2)O[C@@H]1c1ccccc1CN=[N+]=[N-] | -0.999 | 1.59 | 0.309 | -2.26 | -4.24 | 0.644 | -0.735 (inactive) | -1.13 | -0.0198 | 0.113 (inactive)
13 | CC(C)(C)OC(=O)CC[C@@]1(C(N)=O)N=C(c2ccc(OCCCO)cc2)O[C@@H]1c1ccccc1 | 0.298 | -0.0721 | 0.105 | 0.0092 | 0.658 | -0.318 | -0.191 (inactive) | 0.919 | -0.0322 | 0.293 (inactive)
14 | C=CCC(OC(C)=O)[C@@H]1[C@@H](N(Cc2ccc(-c3cccc(C(F)(F)F)c3)o2)C(=O)c2ccc(-c3ccccc3)cc2)c2cc(OCCCO)ccc2N1C(=O)c1ccc(-c2ccccc2)cc1 (stereo not given in full) | 0.0361 | 0.114 | 0.104 | 0.365 | -0.297 | 1.25 | -0.581 (inactive) | 0.287 | 0.872 | -0.176 (inactive)
15 | CCN(CC)c1ccc(N2CC=CC34O[C@@H]5/C=C\CCCOC(=O)C5[C@H]3C(=O)N(CCO)[C@@H]4C2=O)cc1 (stereo not given in full) | 1.05 | 0.327 | 0.0797 | 0.727 | -0.509 | -0.451 | -0.381 (inactive) | -0.814 | -0.245 | -1.8 (inactive)
